{"source": "ChEMBL document CHEMBL3988442", "about": "“University of Dundee, Small-Polar-MMV Screening Library” (2021)", "note": "Out of some 48,000 compounds screened, about 13,000 (27%) showed an effect of 50% or more. Some of the results follow.", "data": [{"test_system": "Wolbachia pipientis", "test": "Anti-Wolbachia Cell-Based Screen", "assay_type": "functional", "design": "scale not given: in the data most compounds retested in dose-response had high values", "conditions": "5 µM", "units": {"Percent Effect": "%"}, "values": [{"smiles": "Cc1nc2c(c(C)c1CC(=O)Nc1cccc(C#N)c1)c(=O)[nH]n2C", "Percent Effect": -6.097}, {"smiles": "CCc1nsc(N2CCn3c(nnc3C(F)(F)F)C2)n1", "Percent Effect": 3.315}, {"smiles": "O=C(NCCC(O)c1ccoc1)Nc1cccs1", "note": "(configuration not stated)", "Percent Effect": 118.3}, {"smiles": "Cc1cccc2c1nc1n2[C@@H](CNC(=O)Cc2ccccc2)COC1", "Percent Effect": -6.284}, {"smiles": "CCC[C@H]1CN(c2nccc(OC)n2)C[C@@H]1NS(=O)(=O)N(C)C", "Percent Effect": 12.34}, {"smiles": "Cc1cnc(CN2CCC(N(C)Cc3nnc(C)n3C)C2)cn1", "note": "(configuration not stated)", "Percent Effect": 0.1518}, {"smiles": "CC(C(=O)NS(=O)(=O)Cc1cc(-c2ccccc2)no1)C1CC1", "note": "(configuration not stated)", "Percent Effect": -15.76}, {"smiles": "CN(CCOc1ccc(Cl)cc1)Cc1ccc(S(=O)(=O)N(C)C)o1", "Percent Effect": 82.71}, {"smiles": "COCc1nc2cc3c(cc2c(=O)o1)OCCCO3", "Percent Effect": -7.292}, {"smiles": "Cc1cccc(CN2CCC3(CC2)CC(Oc2cccnc2)C3)n1.O=C(O)C(F)(F)F.O=C(O)C(F)(F)F", "Percent Effect": -6.69}, {"smiles": "O=c1cccnn1CC1CN(c2ncc(F)cn2)Cc2nccn2C1", "note": "(configuration not stated)", "Percent Effect": 114.7}, {"smiles": "c1cnnc(N2CCCC2CNCc2cnc(N3CCCC3)nc2)c1", "note": "(configuration not stated)", "Percent Effect": -1.846}, {"smiles": "CC(C)Cc1nc(CS(=O)(=O)c2ccccc2)no1", "Percent Effect": -7.933}, {"smiles": "Cc1cc(CN2CCN(C(=O)NC(C)c3cccnc3)CC2)on1", "note": "(configuration not stated)", "Percent Effect": -9.533}, {"smiles": "Cc1ccc(C(=O)Nc2cc(C(N)=O)ccc2N2CCCCC2)cc1F", "Percent Effect": -3.619}, {"smiles": "CN(Cc1cnn(C)c1)Cc1nc(Cc2cccc(Cl)c2)no1", "Percent Effect": 5.655}, {"smiles": "CC(O)CN1CCN(Cc2nnc(C3CC3)o2)CC1", "note": "(configuration not stated)", "Percent Effect": 3.93}, {"smiles": "CN1CCN(S(=O)(=O)c2cccc(S(=O)(=O)C3CCS(=O)(=O)C3)c2)CC1", "note": "(configuration not stated)", "Percent Effect": 83.09}, {"smiles": "O=S1(=O)CCC(c2nnc(-c3cnc4onc(C5CC5)c4c3)o2)C1", "note": "(configuration not stated)", "Percent Effect": -6.363}, {"smiles": "CCCN1CCCn2nc(CNC(=O)CC(C)n3ccnc3C)cc2C1", "note": "(configuration not stated)", "Percent Effect": -9.141}, {"smiles": "CCN(Cc1nc2c(cnn2C)c(=O)[nH]1)c1cccc(C)c1C", "Percent Effect": -14.78}, {"smiles": "O=C(NCCNC(=O)C1CC1)c1sccc1Br", "Percent Effect": 0.3352}, {"smiles": "Cc1cc(N2CCCCC2Cn2nc(C)cc2C)n2ncnc2n1", "note": "(configuration not stated)", "Percent Effect": -7.962}, {"smiles": "COc1ncc(CN2CCCC(c3[nH]ncc3S(C)(=O)=O)C2)cn1", "note": "(configuration not stated)", "Percent Effect": 102.2}, {"smiles": "O=C(NCC1CC(=O)N(CCc2ccccc2)C1)c1ccon1", "note": "(configuration not stated)", "Percent Effect": 4.92}, {"smiles": "O=C(NCCN1CCCCC1)c1nc2ccccc2c(=O)[nH]1", "Percent Effect": 8.44}, {"smiles": "CN(C)CCCNC(=O)C(c1cccc(F)c1)N(C)C", "note": "(configuration not stated)", "Percent Effect": 6.227}, {"smiles": "Cc1cc(N)nc(SC2CCCN(Cc3ccccc3)C2=O)n1", "note": "(configuration not stated)", "Percent Effect": -26.38}, {"smiles": "CCc1nnc(CN2CCCN(C(=O)c3ccccn3)CC2)o1", "Percent Effect": -2.51}, {"smiles": "Cc1ccc(C(=O)N2CC[C@H]3[C@@H]2CCC(=O)N3c2ccccc2)cn1.O=C(O)C(F)(F)F", "Percent Effect": -18.98}, {"smiles": "Cc1ccc(Cn2cc(C)c(N)n2)cc1", "Percent Effect": 101.5}, {"smiles": "CCOCC1CC2(CCN(C(=O)c3ccccc3F)CC2)CO1", "note": "(configuration not stated)", "Percent Effect": -17.98}, {"smiles": "COc1ccc(OC)c(C(O)CN2CC(n3cccn3)C2)c1", "note": "(configuration not stated)", "Percent Effect": -4.387}, {"smiles": "COCc1nc(CNC2CCSCC2)no1", "Percent Effect": -3.755}, {"smiles": "Cl.O=C(C1CC1)N1CCC2(CC1)CNc1ccc(F)cc12", "Percent Effect": -2.948}, {"smiles": "Cc1cc(C)c(C(=O)N(CCO)Cc2ccccc2F)c(=O)[nH]1", "Percent Effect": -8.709}, {"smiles": "CN(Cc1cc2ccccc2o1)S(C)(=O)=O", "Percent Effect": -18.47}, {"smiles": "Cc1c2ncn(CC(=O)NC(C)C)c(=O)c2nn1C", "Percent Effect": -0.5924}, {"smiles": "Cc1cc(C(=O)N(C)Cc2cnn(C)c2)c(NC(=O)C(C)(C)C)s1", "Percent Effect": -6.693}, {"smiles": "CCNC(=O)[C@@H]1C[C@H](NC(=O)c2ccc(C)s2)CN1Cc1ccc(C)o1", "Percent Effect": 103.2}, {"smiles": "CCc1noc(-c2cccc(C(=O)O)c2)n1", "Percent Effect": 137.4}, {"smiles": "CC(=O)N1N=C(c2ccccc2)OC1C(=O)N(C)Cc1ccccc1", "note": "(configuration not stated)", "Percent Effect": 105.2}, {"smiles": "CCOc1ccccc1OCC(=O)NCc1ncc(C)c(OC)c1C", "Percent Effect": 8.111}, {"smiles": "CC(C)Nc1ncccc1C(=O)NC1CC(=O)N(CC(F)(F)F)C1", "note": "(configuration not stated)", "Percent Effect": 5.646}, {"smiles": "CCn1cnnc1C1CCN(C(=O)c2ccnc(N(C)C)c2)CC1", "Percent Effect": 117.4}, {"smiles": "CCc1csc(C2CCCN(C(=O)c3cc(C4CC4)[nH]n3)C2)n1", "note": "(configuration not stated)", "Percent Effect": 98.97}, {"smiles": "Cc1ccc(C(=O)Nc2cn[nH]c2)cc1C", "Percent Effect": -10.82}, {"smiles": "Cc1nc2c(c(N3CCC(CCn4cccn4)CC3)n1)CCNCC2", "Percent Effect": 1.957}, {"smiles": "CNc1cc(C)nc(C2CCN(CCO)CC2)n1", "Percent Effect": 109.8}, {"smiles": "Cc1nccn1-c1ccc(N2CCC(NC(C)CC(C)C)CC2)cc1", "note": "(configuration not stated)", "Percent Effect": 16.66}, {"smiles": "Clc1cc(Cl)cc(OCCN2CCC(n3cncn3)CC2)c1", "Percent Effect": 103.8}, {"smiles": "CCc1cnc(CNC(=O)NCCCO)s1", "Percent Effect": 97.97}, {"smiles": "CC(C)C1CN(c2nccc(N)n2)CCC(=O)N1Cc1ccc(F)cc1", "note": "(configuration not stated)", "Percent Effect": 6.607}, {"smiles": "CCCc1n[nH]c(C2CN(Cc3ncc[nH]3)CCO2)n1", "note": "(configuration not stated)", "Percent Effect": 0.7755}, {"smiles": "CCOC(=O)C1CCCN(c2ccc(-c3nc(C)no3)cn2)C1", "note": "(configuration not stated)", "Percent Effect": -3.256}, {"smiles": "COc1c(C2CCCN2C(=O)c2ccc3c(c2)OCO3)c(C)nn1C", "note": "(configuration not stated)", "Percent Effect": 110.4}, {"smiles": "CN1CC(C(=O)NCc2cccnc2OCc2ccccc2)CC1=O", "note": "(configuration not stated)", "Percent Effect": 10.22}, {"smiles": "COc1cc(C(=O)NCCCc2ccccc2)on1", "Percent Effect": -0.8212}, {"smiles": "C=C(C)CN(CC)Cc1nc(C2CC2)no1", "Percent Effect": 1.764}, {"smiles": "CCc1nc2n(n1)CC(NCc1ccccc1OCC(=O)NC)CC2", "note": "(configuration not stated)", "Percent Effect": 0.2163}, {"smiles": "CCCNC(=O)CCC(=O)Nc1ccc(-n2cncn2)c(F)c1", "Percent Effect": -8.923}, {"smiles": "CCCS(=O)(=O)NC(C)C(=O)NCc1ccc(N2CCCC2)nc1", "note": "(configuration not stated)", "Percent Effect": 3.443}, {"smiles": "NC(=O)c1nc(-c2cccc(Cl)c2)oc1N", "Percent Effect": 102.5}, {"smiles": "CCN1CCCC(C)(C(=O)NCCc2n[nH]c(=O)[nH]2)C1", "note": "(configuration not stated)", "Percent Effect": 34.99}, {"smiles": "CN(C(=O)C1CC(=O)N(CCc2ccccc2)C1)c1nccs1", "note": "(configuration not stated)", "Percent Effect": 3.016}, {"smiles": "c1cc(CN2CCCC2c2noc(C3CC3)n2)on1", "note": "(configuration not stated)", "Percent Effect": 95.79}, {"smiles": "Cc1cc2c(=O)n3c(nc2s1)CCN(Cc1ccncc1)CC3", "Percent Effect": -12.53}, {"smiles": "Cc1cc(C(=O)N2CC[C@@H]3CO[C@@H](CN4CCCC4)[C@@H]3C2)no1", "Percent Effect": -4.858}, {"smiles": "Cl.Fc1ccccc1Cn1c(C2CCNCC2)cc2cccnc21", "Percent Effect": 115.9}, {"smiles": "COc1cccc(CN(C)C(=O)CCC(=O)c2ccccc2)c1OC", "Percent Effect": -10.25}, {"smiles": "Cc1ncsc1CNc1ccn(Cc2ccccc2)n1", "Percent Effect": -3.966}, {"smiles": "Cc1cnn(CC2CN(Cc3nc(C)c4ccccc4n3)CCO2)c1", "note": "(configuration not stated)", "Percent Effect": 114.4}]}]}
